Inconclusive results are not listed. The source made the active and inactive calls. The calls were made as follows, unless noted: active = hit-call score of the fitted dose curve at least 0.9, where 1 is the maximum; inactive = score below 0.9.
How the values were obtained:
[1] = BSK_LPS_PGE2: BioMAP Diversity Plus: LPS Assay for Prostaglandin E2 (PGE2) Biomarker Activity (AID 2283082); settings: primary human HUVEC with PBMC; actives raise or lower the signal;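 as to AC50: secreted prostaglandin E2 measured by ELISA in LPS-stimulated co-culture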
Outline: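 ELISA read-out of PGE2 from human umbilical vein endothelial cells co-cultured with peripheral blood mononuclear cells under LPS, 24 h post-dose. Gain or loss of signal scored relative to DMSO baseline.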

[2] = read-out: Macrophage colony-stimulating factor (MCSF), CSF1 (gene 1435); assay: BSK_LPS_MCSF: BioMAP Diversity Plus: LPS Assay for Macrophage colony-stimulating factor (MCSF) Biomarker Activity (AID 2283083); settings: primary human HUVEC with PBMC; actives raise or lower the signal
Outline: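 ELISA readout of M-CSF after 24 h compound exposure in a human endothelial/PBMC co-culture. Activity, in either direction, is fitted relative to DMSO vehicle.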

[3] = read-out: Tissue Factor, F3 (gene 2152); assay: BSK_LPS_TissueFactor: BioMAP Diversity Plus: LPS Assay for Tissue Factor Biomarker Activity (AID 2283084); settings: primary human HUVEC with PBMC; actives raise or lower the signal
Outline: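 ELISA signal for cell-surface Tissue Factor (CD142) was read 24 h after compound dosing of an LPS-stimulated human endothelial–PBMC primary co-culture. Gain or loss of signal was scored relative to DMSO.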

[4] = read-out: Tumor necrosis factor (Homo sapiens) (UniProt P01375); assay: BSK_LPS_TNFa: BioMAP Diversity Plus: LPS Assay for Tumour Necrosis Factor alpha (TNFa) Biomarker Activity (AID 2283085); settings: primary human HUVEC with PBMC; actives raise or lower the signal;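 as to AC50: TNFa protein level quantified by ELISA in the co-culture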
Outline: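 HUVEC/PBMC co-culture, LPS-stimulated; 24 h post-dose; TNFa by ELISA; gain or loss of signal fitted bidirectionally vs DMSO baseline.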

[5] = read-out: Vascular cell adhesion molecule 1 (VCAM1), VCAM1 (gene 7412); assay: BSK_LPS_VCAM1: BioMAP Diversity Plus: LPS Assay for Vascular cell adhesion molecule 1 (VCAM1) Biomarker Activity (AID 2283086); settings: primary human HUVEC with PBMC; actives raise or lower the signal
Outline: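 ELISA read-out of VCAM-1 at 24 h post-dosing in an LPS-driven HUVEC/PBMC primary human co-culture; gain or loss of signal fitted bidirectionally against DMSO baseline. Cytotoxicity tracked in parallel cultures by SRB total-protein staining.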

[6] = read-out: CD38, CD38 (gene 952); assay: BSK_SAg_CD38: BioMAP Diversity Plus: SAg Assay for CD38 Biomarker Activity (AID 2283087); settings: primary human HUVEC with PBMC; actives raise or lower the signal
Outline: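 Measures CD38 on a human endothelial/PBMC co-culture driven by SEB and TSST-1, 24 h after compound exposure, using ELISA with fluorescence detection; DMSO defines baseline for bidirectional curve fitting.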

[7] = read-out: CD40, CD40 (gene 958); assay: BSK_SAg_CD40: BioMAP Diversity Plus: SAg Assay for CD40 Biomarker Activity (AID 2283088); settings: primary human HUVEC with PBMC; actives raise or lower the signal
Outline: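 Compounds were dosed onto a human primary endothelial–PBMC co-culture, and after 24 h CD40 was quantified by ELISA using a fluorescence signal. Activity in either direction was fitted relative to DMSO.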

[8] = read-out: CD69, CD69 (gene 969); assay: BSK_SAg_CD69: BioMAP Diversity Plus: SAg Assay for CD69 Biomarker Activity (AID 2283089); settings: primary human HUVEC with PBMC; actives raise or lower the signal;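 as to AC50: cell surface CD69 protein quantified by ELISA with fluorescence detection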
Outline: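 Values derive from bidirectional fitting relative to DMSO vehicle. Cells: umbilical vein endothelium plus peripheral blood mononuclear cells, treated 24 h before fluorescent ELISA for CD69.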

[9] = read-out: Monocyte Chemoattractant Protein-1 (MCP1), CCL2 (gene 6347); assay: BSK_SAg_MCP1: BioMAP Diversity Plus: SAg Assay for Monocyte Chemoattractant Protein-1 (MCP1) Biomarker Activity (AID 2283090); settings: primary human HUVEC with PBMC; actives raise or lower the signal
Outline: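 Values derive from bidirectional fitting of ELISA-measured MCP1 against DMSO controls. Readings were taken 24 h after dosing human vascular endothelial cells co-cultured with peripheral blood mononuclear cells under superantigen stimulation.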

[10] = read-out: E-selectin (Homo sapiens) (UniProt P16581); assay: BSK_SAg_Eselectin: BioMAP Diversity Plus: SAg Assay for Eselectin Biomarker Activity (AID 2283091); settings: primary human HUVEC with PBMC; actives raise or lower the signal
Outline: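 Co-culture: HUVEC + PBMC. Dose compound; 24 h. ELISA for E-selectin. Bidirectional fit vs DMSO.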

[11] = read-out: Monokine induced gamma interferon (MIG), CXCL9 (gene 4283); assay: BSK_SAg_MIG: BioMAP Diversity Plus: SAg Assay for Monokine induced gamma interferon (MIG) Biomarker Activity (AID 2283092); settings: primary human HUVEC with PBMC; actives raise or lower the signal
Outline: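 Values reflect bidirectional fitting of ELISA-measured MIG against DMSO vehicle, taken 24 h after dosing of a co-culture of human umbilical vein endothelial cells and peripheral blood mononuclear cells.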

[12] = BSK_SAg_PBMCCytotoxicity: PBMC Cytotoxicity Assessment in the BioMAP Diversity Plus: SAg Assay (AID 2283093); settings: primary human HUVEC with PBMC;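 also: fitted both ways against DMSO so a hit may be loss or gain of signal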;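 as to AC50: PBMC superantigen activated with SEB plus TSST-1 one hour after compound addition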
Outline: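 PBMC viability by Alamar Blue reduction, fluorescence read at 546/580 nm after 6 h dye exposure. Cells were dosed 1 h before SEB plus TSST-1 activation (20 ng/mL final each), then held 90 h; endothelial/PBMC human co-culture.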

[13] = read-out: Interleukin-8 (IL8), CXCL8 (gene 3576); assay: BSK_SAg_IL8: BioMAP Diversity Plus: SAg Assay for Interleukin-8 (IL8) Biomarker Activity (AID 2283094); settings: primary human HUVEC with PBMC; actives raise or lower the signal
Outline: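 HUVEC/PBMC co-culture, 24 h post-dose; IL-8 by ELISA. Gain or loss of signal fitted bidirectionally vs DMSO baseline.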

[14] = BSK_SAg_Proliferation: Cell Proliferation Assessment in the BioMAP Diversity Plus: SAg Assay (AID 2283095); settings: primary human HUVEC with PBMC;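 also: relative cell number as total protein by SRB absorbance in sub-confluent culture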
Outline: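 HUVEC/PBMC co-culture, 96-well. TCA-fixed (10%), 0.1% SRB stain, A560 at 96 h. Protein content used as viability readout; bidirectional fitting vs DMSO control.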

[15] = BSK_SAg_SRB: Viability Assessment in the BioMAP Diversity Plus: SAg Assay (AID 2283096); settings: primary human HUVEC with PBMC;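 also: cells read one day after compound addition; hits may be either gain or loss of signal compared with DMSO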
Outline: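 Compounds were added to a human vascular co-culture of umbilical vein endothelium and PBMC. After 24 h, parallel cultures were fixed with 10% TCA, stained with 0.1% sulforhodamine B and read at 560 nm. Gain or loss of signal was fitted relative to DMSO.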

[16] = read-out: Monocyte Chemoattractant Protein-1 (MCP1), CCL2 (gene 6347); assay: BSK_LPS_MCP1: BioMAP Diversity Plus: LPS Assay for Monocyte Chemoattractant Protein-1 (MCP1) Biomarker Activity (AID 2283081); settings: primary human HUVEC with PBMC; actives raise or lower the signal;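 as to AC50: secreted MCP-1 protein quantified by ELISA in culture supernatant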
Outline: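 Human endothelial–PBMC co-cultures were dosed with chemical, then LPS-driven MCP-1 levels were quantified by ELISA at 24 h. Activity in either direction was fitted versus DMSO negative control.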

[17] = target: human CYP2B6, CYP2B6 (gene 1555) (UniProt P20813); assay: NVS_ADME_hCYP2B6: NovaScreen (NVS) CYP450-related Enzyme Activity (ADME) Assay for human CYP2B6 (AID 2283101; active = hit-call score of the fitted dose curve at least 0.9, where 1 is the maximum)
human CYP2B6, CYP2B6 (gene 1555), sequence (P20813 whole entry, looked up): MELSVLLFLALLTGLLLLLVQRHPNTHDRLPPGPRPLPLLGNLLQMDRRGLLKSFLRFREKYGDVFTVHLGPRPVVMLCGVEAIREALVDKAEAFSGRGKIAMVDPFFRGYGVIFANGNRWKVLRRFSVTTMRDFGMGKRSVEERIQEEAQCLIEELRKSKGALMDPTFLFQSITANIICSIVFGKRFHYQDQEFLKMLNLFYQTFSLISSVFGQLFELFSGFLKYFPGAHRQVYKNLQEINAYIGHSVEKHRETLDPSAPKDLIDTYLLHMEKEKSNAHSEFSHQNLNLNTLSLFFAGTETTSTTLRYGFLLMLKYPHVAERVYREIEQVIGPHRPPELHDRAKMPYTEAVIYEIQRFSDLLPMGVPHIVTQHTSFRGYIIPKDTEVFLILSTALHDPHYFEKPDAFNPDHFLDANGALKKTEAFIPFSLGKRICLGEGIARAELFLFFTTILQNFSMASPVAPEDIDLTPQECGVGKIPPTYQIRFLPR
Outline: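 Compounds were first screened in duplicate at 10 uM against recombinant enzyme, with the fluorescent product measured after 1 hour. Active compounds were retested over a concentration series. Loss of fluorescence versus acetonitrile control was scored as reduced enzyme activity.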

[18] = target: human CYP2D6, CYP2D6 (gene 1565) (UniProt P10635); assay: NVS_ADME_hCYP2D6: NovaScreen (NVS) CYP450-related Enzyme Activity (ADME) Assay for human CYP2D6 (AID 2283107; active = hit-call score of the fitted dose curve at least 0.9, where 1 is the maximum)
human CYP2D6, CYP2D6 (gene 1565), sequence (P10635 whole entry, looked up): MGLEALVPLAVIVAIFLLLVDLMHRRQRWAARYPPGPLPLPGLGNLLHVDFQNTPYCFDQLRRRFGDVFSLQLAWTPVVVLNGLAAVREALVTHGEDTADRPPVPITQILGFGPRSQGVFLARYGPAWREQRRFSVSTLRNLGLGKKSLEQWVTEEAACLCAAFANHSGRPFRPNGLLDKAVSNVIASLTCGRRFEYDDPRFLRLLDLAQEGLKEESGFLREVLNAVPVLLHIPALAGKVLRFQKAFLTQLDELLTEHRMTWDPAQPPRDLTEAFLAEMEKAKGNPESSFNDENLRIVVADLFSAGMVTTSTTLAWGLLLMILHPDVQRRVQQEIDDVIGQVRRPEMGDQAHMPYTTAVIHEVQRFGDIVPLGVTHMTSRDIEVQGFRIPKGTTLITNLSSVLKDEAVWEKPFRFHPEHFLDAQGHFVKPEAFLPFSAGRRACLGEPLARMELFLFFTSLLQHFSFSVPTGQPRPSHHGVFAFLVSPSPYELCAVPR
Outline: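 Insect-cell recombinant enzyme + fluorogenic substrate, cell-free; 1 h incubation; fluorescence intensity readout. Acetonitrile = neg. ctrl/baseline. Single-point 10 uM, duplicate; follow-up concentration series.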

[19] = target: human CYP2C9, CYP2C9 (gene 1559) (UniProt P11712); assay: NVS_ADME_hCYP2C9: NovaScreen (NVS) CYP450-related Enzyme Activity (ADME) Assay for human CYP2C9 (AID 2283108; active = hit-call score of the fitted dose curve at least 0.9, where 1 is the maximum)
human CYP2C9, CYP2C9 (gene 1559), sequence (P11712 whole entry, looked up): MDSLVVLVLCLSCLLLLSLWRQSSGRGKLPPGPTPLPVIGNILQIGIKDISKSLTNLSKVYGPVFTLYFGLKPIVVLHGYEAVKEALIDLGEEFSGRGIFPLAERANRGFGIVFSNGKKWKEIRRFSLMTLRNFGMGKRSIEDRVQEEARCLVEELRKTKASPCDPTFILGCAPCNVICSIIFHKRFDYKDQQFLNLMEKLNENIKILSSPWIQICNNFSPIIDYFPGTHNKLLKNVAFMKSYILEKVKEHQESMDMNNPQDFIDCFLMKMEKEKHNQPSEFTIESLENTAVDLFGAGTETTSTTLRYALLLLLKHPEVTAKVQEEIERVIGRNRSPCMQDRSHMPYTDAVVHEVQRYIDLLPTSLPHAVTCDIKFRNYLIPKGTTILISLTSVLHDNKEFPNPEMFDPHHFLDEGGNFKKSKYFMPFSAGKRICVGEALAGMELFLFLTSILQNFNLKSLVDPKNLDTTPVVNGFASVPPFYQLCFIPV
Outline: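 Recombinant human CYP2C9 expressed in SF9 cells, fluorogenic substrate, fluorescence read 0.75 h after dosing. Chemicals first run in duplicate at 10 uM, with actives followed in concentration series; loss of signal versus acetonitrile baseline.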

Measured: AC50

E-selectin (Homo sapiens), sequence (P16581 whole entry, looked up): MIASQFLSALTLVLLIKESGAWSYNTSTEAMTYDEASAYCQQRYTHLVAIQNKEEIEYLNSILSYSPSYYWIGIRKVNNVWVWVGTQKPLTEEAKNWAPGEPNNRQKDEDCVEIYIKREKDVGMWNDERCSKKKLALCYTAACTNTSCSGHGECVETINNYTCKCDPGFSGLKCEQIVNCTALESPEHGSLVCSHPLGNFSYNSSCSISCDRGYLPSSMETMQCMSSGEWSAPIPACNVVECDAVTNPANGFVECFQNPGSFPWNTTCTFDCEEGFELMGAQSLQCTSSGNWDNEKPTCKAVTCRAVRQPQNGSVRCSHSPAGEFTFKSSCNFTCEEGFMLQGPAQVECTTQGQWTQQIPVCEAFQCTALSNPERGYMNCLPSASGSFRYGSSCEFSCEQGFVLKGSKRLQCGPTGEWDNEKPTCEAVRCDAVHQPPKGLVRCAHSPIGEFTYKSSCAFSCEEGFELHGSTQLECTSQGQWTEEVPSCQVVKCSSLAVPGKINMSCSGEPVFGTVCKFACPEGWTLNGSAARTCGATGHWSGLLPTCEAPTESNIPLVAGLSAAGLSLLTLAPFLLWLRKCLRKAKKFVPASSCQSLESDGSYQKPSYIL
Tumor necrosis factor (Homo sapiens), sequence (P01375 whole entry, looked up): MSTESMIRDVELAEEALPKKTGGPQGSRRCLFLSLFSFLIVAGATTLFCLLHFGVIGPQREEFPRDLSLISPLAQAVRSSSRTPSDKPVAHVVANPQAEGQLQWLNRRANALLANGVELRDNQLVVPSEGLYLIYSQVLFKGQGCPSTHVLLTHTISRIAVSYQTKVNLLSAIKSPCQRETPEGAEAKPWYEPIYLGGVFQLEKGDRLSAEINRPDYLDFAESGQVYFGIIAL

c1ccc2c(c1)oc1ccccc12
not listed: [16] | [17] | [18] | [19]
inactive: all other assays above

[Cl-].[Cl-].[Hg+2]
inactive: [16] | [1] | [9] | [13] | [15]
active: [2] 31.7 µM | [3] 32.9 µM | [4] 33 µM | [5] 28.2 µM | [7] 32 µM | [8] 36.8 µM | [10] 20 µM | [12] 31 µM | [14] 22.7 µM | [17] 9.16 µM | [18] 3.44 µM | [19] 3.68 µM

COc1cc(C=O)cc2c1[C@H](COC(N)=O)[C@]1(OC(C)=O)ON2C[C@H]2[C@@H]1N2C(C)=O
inactive: [1] | [4]
active: [16] 5.86 µM | [2] 3.97 µM | [3] 14.3 µM | [5] 16.7 µM | [7] 18.2 µM | [8] 13.2 µM | [9] 5.75 µM | [10] 21.4 µM | [12] 4.25 µM | [13] 8.56 µM | [14] 0.402 µM | [15] 4.34 µM

CN(C)c1ccc(C(=O)c2ccc(N(C)C)cc2)cc1
active: [1] 2.63 µM | [5] 14.4 µM | [6] 20 µM | [14] 0.578 µM | [15] 14.6 µM
not listed: [16] | [17] | [18] | [19]
inactive: all other assays above

ClC1=C(Cl)C2(Cl)C3C(Cl)C=CC3C1(Cl)C2(Cl)Cl (stereo not given)
inactive: [1]
active: [16] 31.4 µM | [2] 29.5 µM | [3] 32.2 µM | [4] 33.5 µM | [5] 33.7 µM | [7] 25.7 µM | [8] 31.8 µM | [9] 31.6 µM | [10] 31.1 µM | [12] 13 µM | [13] 27.9 µM | [14] 10.9 µM | [15] 31.7 µM

Cc1cccc(N)c1N
active: [1] 20 µM | [2] 7.16 µM | [5] 14.3 µM
not listed: [16] | [17] | [18] | [19]
inactive: all other assays above

CCCCC(CC)COC(=O)c1ccc(C(=O)OCC(CC)CCCC)c(C(=O)OCC(CC)CCCC)c1 (stereo not given)
not listed: [6] | [11] | [17] | [18] | [19]
inactive: all other assays above

Cc1cc(N=Nc2ccccc2C)ccc1N
inactive: [16] | [2] | [3] | [4] | [8] | [12]
active: [1] 3.97 µM | [5] 20 µM | [7] 30.7 µM | [9] 20 µM | [10] 4.75 µM | [13] 29.2 µM | [14] 29.2 µM | [15] 9.88 µM | [17] 1.71 µM | [19] 4.5 µM

From PubChem BioAssay (EPA / NIEHS)
